Screens from PubChem BioAssay.
Shown are actives, neighbours in structure and some others; about 6.1% of the full set was active somewhere.
D1 agonist: activates the human D1 dopamine receptor | P21728 | HEK293 T-REx D1 cells, calcium flux, agonist mode | activation, % at 2 µM | 360,000 tested, 1% active; in the data active = activation above about 30%; also: 0% is about no effect
Target sequence (P21728 whole entry, looked up): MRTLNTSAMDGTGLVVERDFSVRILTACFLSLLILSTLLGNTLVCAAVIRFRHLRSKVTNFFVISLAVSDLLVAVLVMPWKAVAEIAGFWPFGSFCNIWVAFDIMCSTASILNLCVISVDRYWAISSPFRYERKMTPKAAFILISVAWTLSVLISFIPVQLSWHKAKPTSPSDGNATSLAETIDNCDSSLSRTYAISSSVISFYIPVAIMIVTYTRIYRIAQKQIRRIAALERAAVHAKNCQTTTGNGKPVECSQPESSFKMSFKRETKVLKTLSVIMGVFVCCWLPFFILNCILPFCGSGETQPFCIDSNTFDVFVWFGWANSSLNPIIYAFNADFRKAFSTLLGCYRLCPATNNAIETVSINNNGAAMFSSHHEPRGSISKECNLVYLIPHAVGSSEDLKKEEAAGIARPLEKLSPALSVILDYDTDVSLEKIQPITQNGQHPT
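Inducible HEK293 T-REx D1 cells, force-coupled to calcium signalling, were plated at 4000 cells/well with tetracycline and held overnight at 30 C. After no-wash calcium dye loading, compound-evoked calcium rise over 180 s flagged agonists.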
D1 potentiator: human D1 dopamine receptor positive modulation; P21728; HEK293 TREx D1 cells, calcium flux, dopamine EC20 potentiation; potentiation, % at 10 µM; 360,000 tested, 0.036% active; AID 504651; in the data active = potentiation above about 30%; also: 0% is about no effect
DRD3 agonist: D3 dopamine receptor (human) agonism; D3R DiscoveRx beta-arrestin cells, luminescence, 90 min; max activation, %; 410,000 tested, 0.58% active; AID 652048; in the data active = max activation above about 30%; also: 0% is about no effect
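Cells at 1500/well, incubated overnight, then treated with pinned compounds (dopamine as control) for 90 min at 37 degrees C. DiscoveRx reagent added for 30 - 60 minutes at room temperature; luminescence read.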
D3 antag: blocks the human D3 dopamine receptor; P35462; max response, negative = inhibition, %; D3R cells, DiscoveRx beta-arrestin luminescence, antagonist mode; hits give low values; 360,000 tested, 2.5% active; AID 652054; in the data active = max response below about -50%; inconclusive = no clear call, values can overlap the other calls; also: % is scaled to controls: 0 for no effect and ±100 for the full control effect
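Cells plated overnight at 1500 cells/well, then exposed to library compounds with dopamine controls for 90 minutes at 37 degrees C. DiscoveRx reagent added for 30–60 minutes at room temperature; luminescence read, quantitative HTS format.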
D1 antagonist: human D1 dopamine receptor antagonism. P21728. HEK293 TREx D1 cells, calcium flux, dopamine EC80; hits give low values. activity change, negative = inhibition, % at 10 µM. 360,000 tested, 3.2% active; in the data active = activity change below about -30%; also: % is scaled to controls: 0 for no effect and ±100 for the full control effect
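Antagonism measured as reduced calcium response to an EC80 dopamine addition following 180 s compound pre-read; cells were inducible HEK293 Trex D1 plated overnight at 30 C, read kinetically at 1 cycle/sec.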
An asterisk follows results filed as active; ? = inconclusive; / = no result given; ! = not active in a repeat.

SMILES | D1 agonist | D1 potentiator | DRD3 agonist | D3 antag | D1 antagonist
Cc1cccc(NC(c2cccc(Cl)c2)c2ccc3cccnc3c2O)n1 (configuration not stated) | 3 | -2 | 21 | / | 1
CN(C)CCNC(=O)Cn1ccc2cc(S(=O)(=O)N3CCCCCC3)ccc21 | 2 | -8 | -16 | -55* | 5
COc1cccc2cc(C(=O)N3CC(C)OC(C)C3)c(=O)oc12 (configuration not stated) | 2 | -1 | 1 | 2 | 4
COc1ccc(CNCC(O)(c2ccc(Cl)cc2)c2ccc(Cl)cc2)cc1 | 17 | -4 | 0 | 6 | 28
O=C(c1ccoc1)N1CCC2(CC1)Oc1ccc(Cl)cc1C(=O)C21CC(c2cccnc2)=NO1 (configuration not stated) | 5 | -9 | -1 | 33 | -100*
CCOC(=O)c1nnn(CC(=O)NC(=O)Nc2ccc(F)cc2)c1C(=O)OCC | 42*! | -2 | 1 | 0 | -9
C=CC[n+]1c(-c2ccc(C)cc2)csc1Nc1ccc(NC(C)=O)cc1 | 5 | -14 | 2 | 8 | -47*
Cc1cccc(C(=O)Nc2nnc(S(=O)(=O)N3c4ccccc4CC3C)s2)c1 (configuration not stated) | -1 | -3 | -12 | / | 0
Cc1ccc(NC(=O)CSCC(=O)NC2(C)CCS(=O)(=O)C2)cc1 (configuration not stated) | 4 | / | -4 | 1 | -40*
COc1ccc(-c2nn(-c3ccccc3)cc2C(=O)O)cc1OC | 6 | 4 | 6 | 5 | -22
CCOC(=O)C1=C(C)N=c2s/c(=C\c3ccc(O)c([N+](=O)[O-])c3)c(=O)n2C1c1ccccc1OC (configuration not stated) | -3 | -7 | -10 | -17 | -21
CCOc1ccc(NC(=O)C(Cc2ccccc2)NS(=O)(=O)c2ccc3c(c2)oc(=O)n3C)cc1 (configuration not stated) | 5 | -1 | 0 | / | -20
CCOC(=O)C(=CNc1cccc(N)n1)C(=O)OCC | 1 | -6 | -2 | 45 | -23
Cc1cc(NC(=O)c2c(Cl)c(C)nn2C)no1 | 2 | -13 | 1 | -12 | -1
CCN(CC)CCNC(=O)c1ccc(-c2nc(CN3CCc4ccccc43)c(C)o2)cc1 | 17 | -2 | 8 | / | 2
CCOc1ccccc1NC(=O)C1CCN(S(=O)(=O)c2ccc3[nH]c4c(c3c2)CCCCC4)CC1 | 3 | -2 | 1 | / | -1
CCOC(=O)c1c(C)[nH]c(C)c1S(=O)(=O)N(C)CC(=O)NCc1cccc(Br)c1 | 1 | -2 | 2 | 4 | -36*!
CCOc1ccccc1NC(=O)C1CCCN(S(=O)(=O)c2cccs2)C1 (configuration not stated) | 2 | 3 | -7 | / | -11
CC1CCN(CCNC(=O)C2CCN(S(=O)(=O)c3cccc4nsnc34)CC2)CC1 | 3 | 8 | -12 | -27 | 10
COc1ccc(CNC(=O)COC(=O)c2ccc(S(=O)(=O)NCc3ccco3)cc2)cc1 | / | / | 4 | 0 | /
Cc1ccc(NC(=O)NCc2cccnc2)cc1C | 1 | 2 | 2 | 1 | 1
Cc1ccc(OC(=O)C2c3ccccc3Oc3ccccc32)cc1C | 32* | -4 | 9 | 7 | -12
N#Cc1cc(N)c(Nc2ccccc2)cc1C#N | 10 | -11 | -11 | ? | -41*
CC(C(=O)NC(C)(C)C)N1C(=O)c2cccc3cccc(c23)C1=O (configuration not stated) | 1 | -4 | -8 | -14 | -71*
COc1ccc(CCNC(=O)CSc2nnc(-c3ccc(C)cc3)c(-c3ccc(C)cc3)n2)cc1OC | -2 | 0 | 8 | / | -5
SMILES | D1 agonist | D1 potentiator | DRD3 agonist | D3 antag | D1 antagonist
O=C(c1cc(Br)c(Br)s1)N1CCN(C/C=C/c2ccccc2)CC1 | 2 | 6 | 3 | -78* | -1
COc1cc(-c2ccc3c(=O)c4ccccc4sc3c2)cc(OC)c1OC | / | / | 60* | 101 | /
O=C(NC1(C(F)(F)F)NC(=O)N(CC2CCCCC2)C1=O)c1ccco1 (configuration not stated) | 1 | 0 | -3 | -51* | -9
COc1ccc(-c2noc(-c3ccccc3NC(=O)c3cc(OC)c(OC)c(OC)c3)n2)cc1 | 0 | -2 | 1 | / | 16
CCOc1cc(CNc2ccc(N3CCOCC3)cc2)cc(Br)c1OCC | 0 | -3 | 37* | 16 | 3
O=C1CCCc2cc(S(=O)(=O)N3CCCC(C(=O)Nc4ccc(F)c(Cl)c4)C3)ccc2N1 (configuration not stated) | 2 | -4 | 1 | / | -13
Cc1cccc(N2CCCn3c2nc2c3c(=O)n(CC(=O)OCc3ccccc3)c(=O)n2C)c1 | 1 | -14 | / | / | -55*
CCc1ccccc1N(CC(=O)NCc1ccco1)C(=O)c1snc(C(N)=O)c1N | 10 | -6 | -9 | -55* | -17
CCOc1cc(/C=C2/SC(=S)NC2=O)ccc1OC(=O)c1ccco1 | 2 | -2 | 6 | 6 | -19
CC(C)c1ccc(NC(=O)Nc2nc(C(N)C3CCCCC3)cs2)cc1 (configuration not stated) | / | / | -7 | 11 | /
S=C(NCCc1ccccc1)Nc1ccc(Br)cc1 | 15 | -10 | -3 | -23 | -51*
O=C(CN1CCN(Cc2ccccc2)CC1)c1ccccc1 | 2 | -4 | -11 | 9 | -1
CCOCCCNc1ccc(N2C(=O)CCCC2=O)cc1[N+](=O)[O-] | 2 | -2 | -7 | 36 | 3
CN(C)CCOC(c1ccc(Cl)cc1)c1ccccn1 (configuration not stated) | 8 | -8 | 41*! | -2 | -15
O=C(NC1CCCCC1)C(c1ccccc1)N(Cc1ccco1)C(=O)Cn1cnc2ccccc21 (configuration not stated) | 2 | -3 | -1 | -24 | -44*
Cc1ccccc1NC(=O)Cn1c(=O)n(Cc2ccco2)c(=O)c2cccnc21 | 0 | -4 | -16 | / | 3
Cc1cc(F)ccc1-c1cc(C(=O)NCC2CCCCC2)[nH]n1 | / | / | -18 | -28 | /
COc1cc(OC)c(OC)cc1/C=C1\Oc2cc(OS(C)(=O)=O)ccc2C1=O | 53* | -1 | -26 | -15 | -22
Cc1c(C(=O)NCc2c(F)cc(F)cc2F)oc2ccc(S(=O)(=O)N3CCOCC3)cc12 | 3 | -4 | 2 | 16 | -45*
Cc1cccc(CNC(=O)c2cccc(NC(=O)N3CCSc4ncccc43)c2)c1 | 1 | -4 | 1 | / | -35*
CCc1ccccc1NC(=O)C1CCN(c2nn3c(=O)cc(C)nc3s2)CC1 | 0 | -1 | 3 | / | 13
COc1cccc(NC(=S)NCCC(c2ccccc2)c2ccccc2)c1 | 20 | -9 | -7 | 0 | -50*
O=C(Cc1ccccc1)N/N=C/c1cc(Br)cc(Br)c1O | 6 | -9 | -24 | -28 | -9
CCCCC1(C)Cc2ccccc2C(=S)N1 (configuration not stated) | 1 | -3 | -8 | -50* | 4
CCn1cc([N+](=O)[O-])c(C(=O)NCc2ccc3c(c2)OCO3)n1 | 1 | -1 | 3 | 1 | 1
O=C(NCc1ccccc1Cl)c1cccc2c1C(=O)c1ccc(-c3ccc(OC(F)(F)F)cc3)cc1S2(=O)=O | / | / | 31* | 54 | /
